The record followed here is PubChem BioAssay (EPA / NIEHS).

Each structure is given as a SMILES string. Results filed as inconclusive are left out. Active and inactive are the calls of the source. How the source made its calls: active means hit-call score of the fitted dose curve at least 0.9, where 1 is the maximum; inconclusive means response in the unintended direction; inactive means score below 0.9.

Chain of human RAR-related Orphan Receptor gamma (RORg), RORC (gene 6097) (P51449 whole entry, looked up, the tested form may be a part): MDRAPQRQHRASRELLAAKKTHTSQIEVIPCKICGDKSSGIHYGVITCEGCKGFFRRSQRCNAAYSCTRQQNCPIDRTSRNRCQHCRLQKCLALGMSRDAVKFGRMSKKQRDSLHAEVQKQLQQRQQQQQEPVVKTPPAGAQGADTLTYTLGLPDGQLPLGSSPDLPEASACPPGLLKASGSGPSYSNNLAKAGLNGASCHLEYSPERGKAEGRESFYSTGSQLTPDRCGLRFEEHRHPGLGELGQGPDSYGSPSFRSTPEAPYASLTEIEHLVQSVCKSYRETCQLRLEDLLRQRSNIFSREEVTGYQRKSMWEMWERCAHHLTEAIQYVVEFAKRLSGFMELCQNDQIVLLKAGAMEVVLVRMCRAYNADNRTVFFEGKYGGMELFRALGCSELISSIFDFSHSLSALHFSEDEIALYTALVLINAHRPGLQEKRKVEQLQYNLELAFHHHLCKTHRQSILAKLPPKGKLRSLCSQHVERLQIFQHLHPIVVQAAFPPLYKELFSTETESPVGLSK

The test has as its target human RAR-related Orphan Receptor gamma (RORg), RORC (gene 6097) (UniProt P51449). In words: ATG_RORg_TRANS: Attagene TRANS-FACTORIAL HepG2 Assay for human RAR-related Orphan Receptor gamma (RORg) (AID 2283011). The procedure, abridged: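 HepG2 cells transiently transfected with GAL4-UAS reporter units and chimeric RORg-Gal4 construct; after 24 h chemical exposure, reporter mRNA measured by RT-PCR with fluorescent capillary electrophoresis, gain of signal fitted against DMSO.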
With `COc1cc(CCC(=O)CC(=O)CCc2ccc(O)c(OC)c2)ccc1O`, the call was inactive.
For `Cc1oc(-c2ccccc2)nc1CCOc1ccc(C[C@H](Nc2ccccc2C(=O)c2ccccc2)C(=O)O)cc1` the value was “inactive”; for `O=C(O)Cc1cc(I)c(Oc2cc(I)c(O)c(I)c2)c(I)c1`, “inactive”.
As for `CCc1ccc(CCOc2ccc(CC3SC(=O)NC3=O)cc2)nc1` (stereo not drawn), the call was inactive.
Then `C=C(C)C(=O)OCCC(F)(F)C(F)(F)C(F)(F)C(F)(F)C(F)(F)C(F)(F)F`, with “inactive”.
Regarding `FC(F)(I)C(F)(F)C(F)(F)C(F)(F)C(F)(F)C(F)(F)I`, the outcome was inactive.
Then `COc1ccc([N+](=O)[O-])cc1N`, with “inactive”.
Then `CC(C)(C)c1cc(C(C)(C)C)c(O)c(C(C)(C)C)c1`, with “inactive”; and `CCCOc1sc(C(=O)N2CCC(c3cc(CN)ccc3F)CC2)c(C)c1Br`, with “inactive”.
Turning to `O=C(OCCOCCOC(=O)c1ccccc1)c1ccccc1`, the outcome was inactive.
Then `C[C@@H]1C[C@H]2[C@@H]3CCC4=CC(=O)C=C[C@]4(C)[C@@]3(F)[C@@H](O)C[C@]2(C)[C@@]1(O)C(=O)COP(=O)(O)O`, with “inactive”; and `O=C1OC2(c3ccccc31)c1cc(Br)c(O)c(Br)c1Oc1c2cc(Br)c(O)c1Br`, with “inactive”; and `CN1CCC[C@H]1c1cccnc1`, with “inactive”.
On to `c1ccc2cc3c(ccc4ccccc43)cc2c1`, for which the outcome was inactive.
Regarding `CCCCCCCCOC(=O)CCCCCCCCC(=O)OCCCCCCCC`, the result was inactive.
With `O=c1c(-c2ccc(O)cc2)coc2cc(O)ccc12`, the call was inactive.
Turning to `OC1CCCCC1`, the compound was called inactive.
On to `CCCCC[C@H](O)CC(=O)CCc1ccc(O)c(OC)c1`, for which the call was inactive.
